Experimental data from PubChem BioAssay (NCI).
The panel holds about 83,000 compounds, 20% with a hit somewhere; the sample as a whole holds those more often.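 Cell lines were cultured in 96-well plates, exposed to a single compound concentration, and assessed for percent growth 48 hours later.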 Activity calls are given as the source filed them.

system: MDA-MB-435 melanoma; experiment: NCI-60 one-dose screen, 48 h (100 = growth as untreated, 0 = no growth, -100 = all killed); settings: 10 µM unless noted
Procedure: Growth inhibition of the MDA-MB-435 human Melanoma tumor cell line is measured as a screen for anti-cancer activity. Cells are grown in 96 well plates and exposed to the test compound for 48 hours. Compounds are tested at a single concentration, which is 10^-5 M for most compounds. The reported endpoint is percent growth (GI% or GIPRCNT), where numbers from 0 - 100% represent growth inhibition, and numbers from -100% - 0 represent cell death. For example, a value of 40 represents 60% growth inhibition. A value of 0 means no net growth occurred over the course of the experiment. A value of -40 indicates 40% of cells at the beginning of the experiment died by the end of the experiment. A value of -100 means all cells are dead at the end of the experiment.
NCI-60 Human Tumor Cell Lines Screen was performed using the standard one-dose NCI protocol, which is described in more detail at https://dtp.cancer.gov/discovery_development/nci-60/default.htm.
Compounds with GIPRCNT values below 10 were considered active. Activity score was based on GIPRCNT using the following formula: […]
Score is 0 for GIPRCNT values of 100 or above, 50 for GIPRCNT values of 0, and 100 for GIPRCNT values of -100.

| Structure (SMILES) | growth |
| --- | --- |
| C=C(C)[C@@H]1CC[C@]2(C(=O)OC)CC[C@]3(C)[C@H](CC[C@@H]4[C@@]5(C)C/C(=C/c6ccc(OC)cc6)C(=O)C(C)(C)[C@@H]5CC[C@]43C)[C@@H]12 | 72.1% (inactive) |
| CSc1nc(-c2cccc(NC(=O)CCl)c2)c(C#N)c(=O)n1C | 54.5% (inactive) |
| O=C1OC(c2ccccc2)C(O)=C1c1ccccc1 (stereo not given) | 105% (inactive) |
| COc1cc2c(cc1OC)C(Sc1ccc(SC)cc1)c1c(nc(N)c(C#N)c1N)O2 (stereo not given) | -90.8% (active) |
| N#Cc1nnn(-c2ccc(S(N)(=O)=O)cc2)c1NCC(=O)c1ccccc1 | 91.8% (inactive) |
| O=C(/C=C/c1cccc(Cl)c1)c1ccc(O)c(CN2CCN(c3cc4c(cc3F)c(=O)c(C(=O)O)cn4C3CC3)CC2)c1 | 44.7% (inactive) |
| COc1cc2c(cc1O)CC[C@@H]1[C@@H]2CC[C@]2(C)[C@@H](OCCCN(C)C)CC[C@@H]12 | -61.8% (active) |
| CCCCN1CCCn2c1nc1c2c(=O)n(CCC)c(=O)n1CCC | 102% (inactive) |
| CCOC(=O)c1c(C)oc2ncnc(N3CCN(C(=O)COc4ccc(SC)cc4)CC3)c12 | 103% (inactive) |
| COc1ccc(CN2c3ccccc3Oc3ccccc32)cc1O | 9.49% (active) |
| Cc1ccc2c(C(C[N+](=O)[O-])c3ccccc3F)c(-c3ccccc3)[nH]c2c1 (stereo not given) | -30.3% (active) |
| COc1ccc(C2Nc3c(c(C(C)(C)C)nn3-c3ccccc3)C(=O)CS2)cc1 (stereo not given) | 106% (inactive) |
| CSc1nc(NCCN2CCOCC2)c(C#N)c(-c2cccc([N+](=O)[O-])c2)n1 | 104% (inactive) |
| CCOc1ccc(-n2nc(C(=O)Nc3ccccc3)nc2-c2cc(OC)c(OC)c(OC)c2)cc1 | 0.193% (active) |
| CCc1nc(N)nc(N)c1C#CC(C)c1ccc(-c2ccncc2)cc1Cl (stereo not given) | 22.1% (inactive) |
| O=C1/C(=C/N2N=C(c3ccc4ccccc4c3)CC2c2ccccc2O)SC(=S)N1c1cccnc1 (stereo not given) | -48.7% (active) |
| COc1ccc(CN2c3ccccc3Sc3ccccc32)cc1O | 0.932% (active) |
| CC(=O)c1cc(C(=O)c2ccc3c(c2)Sc2ccccc2N3)n2ccccc12 | -9.84% (active) |
| CC(C)C1=C[C@@]23CC[C@@H]4[C@](C)(CCC[C@@]4(C)C(=O)N4CCCNCC4)[C@H]2C[C@@H]1[C@H]1C(=O)CCC(=O)[C@H]13 | 109% (inactive) |
| COc1cc2c(cc1-c1c(C)noc1C)ncc1nc(C3CCOCC3)n([C@@H](C)COC(F)F)c12 | 39.7% (inactive) |

| Structure (SMILES) | growth |
| --- | --- |
| CC(C)c1c(C(=O)c2ccccc2)c(-c2ccccc2)c(-c2ccc(F)cc2)n1CC[C@@H](O)C[C@@H](O)CC(=O)O | 68.9% (inactive) |
| O=C1/C(=C/c2ccc3c(c2)OCO3)SC(=S)N1CCc1ccc(O)cc1 | 94% (inactive) |
| O=C1Nc2c(ccc(Cl)c2Cl)/C1=C\c1ccc(C(F)(F)F)cc1 | 95.4% (inactive) |
| N=C(N)c1ccc(-c2ccc(-c3ccc4ccccc4c3)s2)s1 | 11.3% (inactive) |
| Nc1ccn(-c2ccc(Br)cc2)c(=O)n1 | 96.6% (inactive) |
| Cc1nc2c3c(-c4ccccc4)c(-c4ccccc4)oc3ncn2n1 | 100% (inactive) |
| O=C(NCCN1CCOCC1)Nc1ccc(-c2cc3c(Nc4ccc(Oc5cccc(C(F)(F)F)c5)c(Cl)c4)ncnc3s2)cc1 | 1.05% (active) |
| O=C1/C(=C/c2ccccc2)SC(=S)N1CCc1ccc(O)cc1 | 96.2% (inactive) |
| O=C1/C(=C(/c2ccccc2)N2CCOCC2)Cc2ccccc21 | 12.6% (inactive) |
| OCc1ccc(N2CCc3cccc(F)c3C2)cc1Cl | 111% [0.1 µM] (inactive) |
| FC(F)(F)Oc1ccc2nc3nc4ccc[nH]c4cc3c2c1 | 89.2% (inactive) |
| COc1cccc(Nc2nc(SC)nc(-c3cccc([N+](=O)[O-])c3)c2C#N)c1 | 80.9% (inactive) |
| O=C1/C(=C/c2cn(-c3ccccc3)nc2-c2ccccc2)SC(=S)N1CCc1ccccc1 | 97.6% (inactive) |
| COc1cc(-c2nc3cc(Cl)c(Cl)cc3[nH]2)ccc1OCC(=O)N=Nc1c(O)[nH]c2ccccc12 | -94.9% (active) |
| O=[N+]([O-])c1ccccc1/C=N\NC(=S)N/N=C/c1ccccc1[N+](=O)[O-] | -1.94% (active) |
| CCCSc1ccc2nc(NC(=O)OC)[nH]c2c1 | -51% (active) |
| O=C(O)c1ccc(NC(=O)c2ccc(-c3cccc([N+](=O)[O-])c3)o2)cc1 | 100% (inactive) |
| COc1ccc(C(=O)COc2ccc(/C=C3\Oc4ccc(OC)cc4C3=O)cc2)cc1 | 115% (inactive) |
| CCNC(=O)Oc1ccc(/C(=C(\C)c2ccc(Cl)cc2)c2ccc(OCCN(CC)CC)cc2)cc1 | 25% (inactive) |
| COc1ccc(N=Nc2nccs2)c(O)c1 | 58.7% (inactive) |
